# In the supplement of paper PMC8728848:
# This excerpt belongs to a sample that is enriched for the strongest signals.
# B1: GS7807P-bth-537-23-537 (Bacteroides thetaiotaomicron) (protein)
# chain: NYENINSNPYEAPDLSADGYALGSAMNNLAGCVVSPDVNTAQFTDCLLGGPLGGYFADSNAGFTETISNFNPKDDWSRVFLKSDKIIPTLYSNLTQVKLVSQNTNDPVPYAIAQVIKVAAMHRVTDAFGPIPYSQIGANGEIATPYDSQEVTYNTFFDELNAAIATLNENSNEQLVPTADYIYKGDVKKWIRFANSLKLRLAIRIAYANPVKAQQMAEEAVNPANGGVIESNADNATWNYFETSQNPIYVATRYNQVQTSDHGGVPCLTGGDTHAAADIICYMNGYKDNRREKFFTKSEWAGQDYVGMRRGIVIPELKTTGHKYSGVNIAPTSPLYWMNAAEVAFLRAEGQAVFNFSMGGTAESFYNQGIRLSFEQWGADGVEDYLKDDVNKPTAYTDPAGTNTYQNALSNITIKWNDSADKEEKQERIIVQKWIANWQLGNEAWADFRRTGYPKLIPVKENKSGGVVDSEKGARRMPYPLDEFVSNKANVEYAIANYLHGADNMATDVWWASKK
# What was measured:
# Assay in all cases: glycan array binding signal (z-score within array); higher = stronger binding
# Details in all cases: glycan notation: IUPAC condensed, linker removed
# [1] = target: GlcNAc(b1-3)Gal(b1-4)GlcNAc(b1-3)Gal(b1-4)GlcNAc(b1-2)[GlcNAc(b1-3)Gal(b1-4)GlcNAc(b1-3)Gal(b1-4)GlcNAc(b1-6)]Man(a1-6)[GlcNAc(b1-3)Gal(b1-4)GlcNAc(b1-3)Gal(b1-4)GlcNAc(b1-2)Man(a1-3)]Man(b1-4)GlcNAc(b1-4)[Fuc(a1-6)]GlcNAc
# Procedure, shortened: (§1)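 Negative Z-scores can be read as non-binding. The Z-score is calculated within each array and then averaged across arrays of one protein sequence at different concentrations or buffers and across linkers. Arrays, 3228 in all, were curated from the Consortium for Functional Glycomics database and kept only where the protein sequence was available.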
# [2] = target: GlcNAc(b1-3)Gal(b1-4)GlcNAc(b1-3)Gal(b1-4)GlcNAc(b1-3)Gal(b1-4)GlcNAc(b1-3)Gal(b1-4)GlcNAc(b1-2)Man(a1-3)[GlcNAc(b1-3)Gal(b1-4)GlcNAc(b1-3)Gal(b1-4)GlcNAc(b1-3)Gal(b1-4)GlcNAc(b1-3)Gal(b1-4)GlcNAc(b1-2)Man(a1-6)]Man(b1-4)GlcNAc(b1-4)GlcNAc
# Procedure, shortened: as §1
# [3] = target: GlcNAc(b1-3)Gal(b1-4)GlcNAc(b1-6)[GlcNAc(b1-3)]Gal(b1-4)GlcNAc
# Procedure, shortened: as §1
# [4] = target: GlcNAc(b1-4)[GlcNAc(b1-6)]GalNAc
# Procedure, shortened: as §1
# [5] = target: Man(a1-2)Man(a1-2)Man(a1-3)Man
# Procedure, shortened: as §1
# [6] = target: Man(a1-2)Man(a1-2)Man(a1-6)[Man(a1-3)]Man
# Procedure, shortened: as §1
# [7] = target: Man(a1-2)Man(a1-3)[Man(a1-2)Man(a1-6)]Man(a1-6)[Man(a1-2)Man(a1-2)Man(a1-3)]Man
# Procedure, shortened: as §1
# [8] = target: Man(a1-3)[Man(a1-6)]Man(a1-6)[Man(a1-2)Man(a1-3)]Man(b1-4)GlcNAc(b1-4)GlcNAc
# Procedure, shortened: as §1
# [9] = target: Neu5Ac(a2-3)Gal(b1-3)GlcNAc(b1-4)Gal(b1-4)Glc
# Procedure, shortened: as §1
# [10] = target: Neu5Ac(a2-3)Gal(b1-3)[Neu5Ac(a2-6)]GalNAc
# Procedure, shortened: as §1
# [11] = target: Neu5Ac(a2-3)Gal(b1-4)GlcNAc(b1-3)GalNAc
# Procedure, shortened: as §1
# [12] = target: Neu5Ac(a2-3)Gal(b1-4)GlcNAc6S
# Procedure, shortened: as §1
# [13] = target: Neu5Ac(a2-3)Gal(b1-4)[Fuc(a1-3)]GlcNAc(b1-3)Gal(b1-4)GlcNAc
# Procedure, shortened: as §1
# [14] = target: Neu5Ac(a2-3)Gal(b1-4)[Fuc(a1-3)]GlcNAc6S
# Procedure, shortened: as §1
# [15] = target: Neu5Ac(a2-3)GalNAc(b1-4)GlcNAc
# Procedure, shortened: as §1
# [16] = target: Neu5Ac(a2-3)[GalNAc(b1-4)]Gal(b1-4)GlcNAc
# Procedure, shortened: as §1
# [17] = target: Neu5Ac(a2-6)Gal(b1-4)GlcNAc(b1-2)Man
# Procedure, shortened: as §1
# [18] = target: Neu5Ac(a2-6)Gal(b1-4)GlcNAc(b1-2)Man(a1-3)[GlcNAc(b1-2)Man(a1-6)]Man(b1-4)GlcNAc(b1-4)GlcNAc
# Procedure, shortened: as §1
# [19] = target: Neu5Ac(a2-6)Gal(b1-4)GlcNAc(b1-2)Man(a1-3)[Man(a1-6)]Man(b1-4)GlcNAc(b1-4)GlcNAc
# Procedure, shortened: as §1
# [20] = target: Neu5Ac(a2-6)Gal(b1-4)GlcNAc(b1-2)Man(a1-6)Man(b1-4)GlcNAc(b1-4)GlcNAc
# Procedure, shortened: as §1
# [21] = target: Neu5Ac(a2-6)Gal(b1-4)GlcNAc(b1-2)Man(a1-6)[Man(a1-3)]Man(b1-4)GlcNAc(b1-4)GlcNAc
# Procedure, shortened: as §1
# [22] = target: Neu5Ac(a2-6)Gal(b1-4)GlcNAc(b1-2)[Neu5Ac(a2-6)Gal(b1-4)GlcNAc(b1-4)]Man(a1-3)[GlcNAc(b1-4)][Neu5Ac(a2-6)Gal(b1-4)GlcNAc(b1-2)[Neu5Ac(a2-6)Gal(b1-4)GlcNAc(b1-6)]Man(a1-6)]Man(b1-4)GlcNAc(b1-4)GlcNAc
# Procedure, shortened: as §1
binder,measurement,setting,value
B1,glycan array binding signal (z-score),[1],19.1
same,glycan array binding signal (z-score),[2],0.265
same,glycan array binding signal (z-score),[3],-0.326
same,glycan array binding signal (z-score),[4],-0.32
same,glycan array binding signal (z-score),[5],-0.398
same,glycan array binding signal (z-score),[6],-0.343
same,glycan array binding signal (z-score),[7],-0.267
same,glycan array binding signal (z-score),[8],2
same,glycan array binding signal (z-score),[9],-0.398
same,glycan array binding signal (z-score),[10],-0.387
same,glycan array binding signal (z-score),[11],-0.371
same,glycan array binding signal (z-score),[12],-0.377
same,glycan array binding signal (z-score),[13],0.04
same,glycan array binding signal (z-score),[14],-0.338
same,glycan array binding signal (z-score),[15],-0.329
same,glycan array binding signal (z-score),[16],-0.363
same,glycan array binding signal (z-score),[17],-0.32
same,glycan array binding signal (z-score),[18],-0.356
same,glycan array binding signal (z-score),[19],1.81
same,glycan array binding signal (z-score),[20],0.297
same,glycan array binding signal (z-score),[21],5.2
same,glycan array binding signal (z-score),[22],-0.083
